Legend:
[1] = target: Ribosomal protein S6 kinase alpha-6 (Homo sapiens) (UniProt Q9UK32); conditions: at 1 µM;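 further: each value is a mean inhibition of RSK4 from a GSK PKIS panel screen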
[2] = target: T1, Serine/threonine-protein kinase Sgk1 (Homo sapiens) (UniProt O00141); conditions: at 0.1 µM
T1 sequence (whole entry): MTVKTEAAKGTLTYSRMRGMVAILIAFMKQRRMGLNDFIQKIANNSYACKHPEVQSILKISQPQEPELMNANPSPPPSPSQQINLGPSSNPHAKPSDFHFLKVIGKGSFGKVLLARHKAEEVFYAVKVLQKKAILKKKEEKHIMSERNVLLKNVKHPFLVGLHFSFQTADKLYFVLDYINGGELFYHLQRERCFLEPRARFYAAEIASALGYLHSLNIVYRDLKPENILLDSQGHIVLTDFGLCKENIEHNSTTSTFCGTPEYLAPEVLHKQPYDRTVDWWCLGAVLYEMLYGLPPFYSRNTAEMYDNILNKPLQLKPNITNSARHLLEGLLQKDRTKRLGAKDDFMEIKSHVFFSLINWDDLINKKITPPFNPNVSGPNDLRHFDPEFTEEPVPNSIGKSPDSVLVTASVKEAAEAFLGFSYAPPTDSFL

[3] = target: T1, Serine/threonine-protein kinase Sgk1 (Homo sapiens); conditions: at 1 µM
[4] = target: T2, Serine/threonine-protein kinase Sgk2 (Homo sapiens) (UniProt Q9HBY8); conditions: at 0.1 µM
T2 sequence (whole entry): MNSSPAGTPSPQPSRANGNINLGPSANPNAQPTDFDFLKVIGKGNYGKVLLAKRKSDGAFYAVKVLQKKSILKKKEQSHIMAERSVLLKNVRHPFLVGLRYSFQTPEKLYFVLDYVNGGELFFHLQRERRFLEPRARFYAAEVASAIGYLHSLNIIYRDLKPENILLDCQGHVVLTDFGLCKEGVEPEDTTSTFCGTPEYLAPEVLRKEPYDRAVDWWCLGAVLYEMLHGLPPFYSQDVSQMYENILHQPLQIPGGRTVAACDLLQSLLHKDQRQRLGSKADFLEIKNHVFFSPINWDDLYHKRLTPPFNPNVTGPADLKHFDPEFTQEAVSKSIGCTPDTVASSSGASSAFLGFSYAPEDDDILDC

[5] = target: T2, Serine/threonine-protein kinase Sgk2 (Homo sapiens); conditions: at 1 µM
[6] = target: T3, Serine/threonine-protein kinase Sgk3 (Homo sapiens) (UniProt Q96BR1); conditions: at 0.1 µM
T3 sequence (whole entry): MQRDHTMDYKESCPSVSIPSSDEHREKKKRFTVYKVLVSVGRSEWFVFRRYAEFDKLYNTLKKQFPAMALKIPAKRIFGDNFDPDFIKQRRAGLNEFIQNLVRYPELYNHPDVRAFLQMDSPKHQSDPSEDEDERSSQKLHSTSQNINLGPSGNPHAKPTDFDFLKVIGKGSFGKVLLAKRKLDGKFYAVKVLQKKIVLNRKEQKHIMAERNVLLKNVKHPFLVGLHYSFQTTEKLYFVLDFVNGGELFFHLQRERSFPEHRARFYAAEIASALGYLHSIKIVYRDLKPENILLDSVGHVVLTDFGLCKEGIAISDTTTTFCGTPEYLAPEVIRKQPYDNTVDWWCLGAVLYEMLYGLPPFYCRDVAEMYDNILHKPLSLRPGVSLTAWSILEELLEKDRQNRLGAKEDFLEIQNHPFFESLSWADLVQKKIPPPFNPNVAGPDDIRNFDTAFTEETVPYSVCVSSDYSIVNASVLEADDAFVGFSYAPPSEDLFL

[7] = target: T3, Serine/threonine-protein kinase Sgk3 (Homo sapiens); conditions: at 1 µM
[8] = target: 5'-AMP-activated protein kinase catalytic subunit alpha-1 (Homo sapiens) (UniProt Q13131); conditions: at 0.1 µM
5'-AMP-activated protein kinase catalytic subunit alpha-1 (Homo sapiens), sequence (Q13131 whole entry, looked up): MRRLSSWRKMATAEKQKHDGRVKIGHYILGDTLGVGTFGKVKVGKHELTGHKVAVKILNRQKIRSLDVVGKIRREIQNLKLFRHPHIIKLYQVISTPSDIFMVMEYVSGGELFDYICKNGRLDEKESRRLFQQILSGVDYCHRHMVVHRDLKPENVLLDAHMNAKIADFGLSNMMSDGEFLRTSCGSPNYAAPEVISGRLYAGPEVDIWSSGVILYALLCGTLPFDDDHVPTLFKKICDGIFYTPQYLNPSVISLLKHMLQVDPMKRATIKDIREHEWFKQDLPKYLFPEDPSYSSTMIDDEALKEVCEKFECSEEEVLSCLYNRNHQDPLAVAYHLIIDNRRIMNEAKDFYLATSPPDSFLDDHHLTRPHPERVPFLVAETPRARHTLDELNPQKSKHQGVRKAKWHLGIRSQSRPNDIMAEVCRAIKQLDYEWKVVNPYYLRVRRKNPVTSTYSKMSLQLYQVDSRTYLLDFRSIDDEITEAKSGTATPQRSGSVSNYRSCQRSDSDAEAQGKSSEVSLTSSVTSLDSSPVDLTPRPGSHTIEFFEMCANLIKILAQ

[9] = target: 5'-AMP-activated protein kinase catalytic subunit alpha-1 (Homo sapiens) (UniProt Q13131); conditions: at 1 µM
[10] = target: 5'-AMP-activated protein kinase catalytic subunit alpha-2 (Homo sapiens) (UniProt P54646); conditions: at 0.1 µM
5'-AMP-activated protein kinase catalytic subunit alpha-2 (Homo sapiens), sequence (P54646 whole entry, looked up): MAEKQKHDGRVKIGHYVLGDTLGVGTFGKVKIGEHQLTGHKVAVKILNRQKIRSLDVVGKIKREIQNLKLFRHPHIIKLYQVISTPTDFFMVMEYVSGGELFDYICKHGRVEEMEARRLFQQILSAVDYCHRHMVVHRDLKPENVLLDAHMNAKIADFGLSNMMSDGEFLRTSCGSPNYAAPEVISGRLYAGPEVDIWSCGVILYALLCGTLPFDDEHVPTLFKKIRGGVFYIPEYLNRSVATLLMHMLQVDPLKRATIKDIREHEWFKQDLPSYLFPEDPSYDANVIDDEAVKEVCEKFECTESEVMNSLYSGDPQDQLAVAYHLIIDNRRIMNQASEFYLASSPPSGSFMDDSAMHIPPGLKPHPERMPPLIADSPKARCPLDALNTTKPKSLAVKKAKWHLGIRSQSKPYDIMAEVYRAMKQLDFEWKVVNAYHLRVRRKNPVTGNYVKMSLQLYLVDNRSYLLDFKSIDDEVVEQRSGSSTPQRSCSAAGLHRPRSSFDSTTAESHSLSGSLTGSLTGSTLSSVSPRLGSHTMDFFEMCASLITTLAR

[11] = target: 5'-AMP-activated protein kinase catalytic subunit alpha-2 (Homo sapiens) (UniProt P54646); conditions: at 1 µM
[12] = target: T4, NUAK family SNF1-like kinase 1 (Homo sapiens) (UniProt O60285); conditions: at 0.1 µM
T4 sequence (whole entry): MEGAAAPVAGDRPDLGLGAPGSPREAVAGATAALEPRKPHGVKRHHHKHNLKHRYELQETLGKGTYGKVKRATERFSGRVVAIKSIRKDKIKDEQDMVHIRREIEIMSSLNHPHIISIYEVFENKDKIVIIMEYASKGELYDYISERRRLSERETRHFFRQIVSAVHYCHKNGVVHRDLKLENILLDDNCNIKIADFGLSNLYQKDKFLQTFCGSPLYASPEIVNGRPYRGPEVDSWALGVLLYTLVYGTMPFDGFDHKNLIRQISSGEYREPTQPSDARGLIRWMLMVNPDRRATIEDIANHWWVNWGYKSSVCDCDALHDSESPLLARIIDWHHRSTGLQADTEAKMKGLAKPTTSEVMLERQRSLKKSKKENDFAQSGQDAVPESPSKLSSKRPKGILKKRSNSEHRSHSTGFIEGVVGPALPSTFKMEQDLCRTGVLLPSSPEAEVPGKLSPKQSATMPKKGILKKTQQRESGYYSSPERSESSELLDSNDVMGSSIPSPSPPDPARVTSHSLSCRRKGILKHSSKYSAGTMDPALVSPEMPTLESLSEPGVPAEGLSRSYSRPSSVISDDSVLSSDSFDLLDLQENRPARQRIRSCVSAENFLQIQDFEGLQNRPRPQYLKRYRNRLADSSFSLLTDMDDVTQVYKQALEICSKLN

[13] = target: T4, NUAK family SNF1-like kinase 1 (Homo sapiens); conditions: at 1 µM
[14] = target: T5, Serine/threonine-protein kinase BRSK1 (Homo sapiens) (UniProt Q8TDC3); conditions: at 0.1 µM
T5 sequence (whole entry): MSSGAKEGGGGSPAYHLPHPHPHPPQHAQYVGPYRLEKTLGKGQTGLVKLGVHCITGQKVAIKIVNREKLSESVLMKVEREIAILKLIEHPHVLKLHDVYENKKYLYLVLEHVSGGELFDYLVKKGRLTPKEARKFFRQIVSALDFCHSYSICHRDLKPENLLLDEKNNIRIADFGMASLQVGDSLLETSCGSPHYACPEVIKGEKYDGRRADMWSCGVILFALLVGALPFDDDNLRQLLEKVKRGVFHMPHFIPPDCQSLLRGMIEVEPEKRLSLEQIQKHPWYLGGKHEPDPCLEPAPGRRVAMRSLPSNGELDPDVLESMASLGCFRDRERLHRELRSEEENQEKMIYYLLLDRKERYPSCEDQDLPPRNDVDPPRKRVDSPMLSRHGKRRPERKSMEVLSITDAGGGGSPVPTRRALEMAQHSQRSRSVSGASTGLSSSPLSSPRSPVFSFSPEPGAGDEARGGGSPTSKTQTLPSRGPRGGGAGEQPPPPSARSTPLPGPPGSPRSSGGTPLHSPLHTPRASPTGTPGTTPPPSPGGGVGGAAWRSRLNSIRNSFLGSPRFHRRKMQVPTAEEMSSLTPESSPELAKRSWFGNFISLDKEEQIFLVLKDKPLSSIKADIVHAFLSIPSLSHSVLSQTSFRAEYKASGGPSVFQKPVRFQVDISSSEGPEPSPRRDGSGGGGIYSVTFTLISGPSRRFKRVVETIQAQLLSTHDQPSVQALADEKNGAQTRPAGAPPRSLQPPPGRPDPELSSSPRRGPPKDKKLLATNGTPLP

[15] = target: T5, Serine/threonine-protein kinase BRSK1 (Homo sapiens); conditions: at 1 µM
[16] = target: T6, Serine/threonine-protein kinase BRSK2 (Homo sapiens) (UniProt Q8IWQ3); conditions: at 0.1 µM
T6 sequence (whole entry): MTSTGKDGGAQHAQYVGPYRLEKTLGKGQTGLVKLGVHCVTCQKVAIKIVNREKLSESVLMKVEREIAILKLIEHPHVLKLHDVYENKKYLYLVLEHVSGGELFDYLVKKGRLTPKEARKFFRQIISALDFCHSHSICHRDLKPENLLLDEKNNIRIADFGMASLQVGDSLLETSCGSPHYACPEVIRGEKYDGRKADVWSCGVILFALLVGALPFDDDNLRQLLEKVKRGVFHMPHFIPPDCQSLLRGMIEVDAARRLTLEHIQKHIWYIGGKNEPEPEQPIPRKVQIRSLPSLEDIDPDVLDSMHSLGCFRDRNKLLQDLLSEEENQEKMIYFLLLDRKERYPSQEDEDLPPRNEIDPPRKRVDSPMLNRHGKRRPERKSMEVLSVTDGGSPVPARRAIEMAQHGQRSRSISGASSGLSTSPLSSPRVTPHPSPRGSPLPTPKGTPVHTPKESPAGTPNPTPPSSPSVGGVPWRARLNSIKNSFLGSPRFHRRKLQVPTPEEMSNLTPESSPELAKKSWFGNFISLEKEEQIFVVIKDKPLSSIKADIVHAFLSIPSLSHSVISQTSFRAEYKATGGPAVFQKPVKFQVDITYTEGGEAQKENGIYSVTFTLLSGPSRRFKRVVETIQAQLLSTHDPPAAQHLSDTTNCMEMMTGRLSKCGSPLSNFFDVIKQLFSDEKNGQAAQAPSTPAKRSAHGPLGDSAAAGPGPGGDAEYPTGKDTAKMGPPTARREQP

[17] = target: T6, Serine/threonine-protein kinase BRSK2 (Homo sapiens); conditions: at 1 µM
[18] = target: Calcium/calmodulin-dependent protein kinase type 1D (Homo sapiens) (UniProt Q8IU85); conditions: at 0.1 µM
Calcium/calmodulin-dependent protein kinase type 1D (Homo sapiens), sequence (Q8IU85 whole entry, looked up): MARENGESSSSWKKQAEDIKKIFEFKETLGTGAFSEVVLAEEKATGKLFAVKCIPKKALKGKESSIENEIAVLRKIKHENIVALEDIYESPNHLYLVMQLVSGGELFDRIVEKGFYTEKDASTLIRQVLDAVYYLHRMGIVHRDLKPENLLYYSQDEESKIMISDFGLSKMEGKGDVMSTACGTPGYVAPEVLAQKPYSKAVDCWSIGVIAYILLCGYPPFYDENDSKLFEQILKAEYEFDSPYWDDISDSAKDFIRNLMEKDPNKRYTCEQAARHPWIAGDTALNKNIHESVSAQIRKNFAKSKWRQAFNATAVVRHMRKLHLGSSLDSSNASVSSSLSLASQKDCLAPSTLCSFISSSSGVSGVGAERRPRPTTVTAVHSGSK

[19] = target: Calcium/calmodulin-dependent protein kinase type 1D (Homo sapiens) (UniProt Q8IU85); conditions: at 1 µM
[20] = target: Calcium/calmodulin-dependent protein kinase type II subunit alpha (Homo sapiens) (UniProt Q9UQM7); conditions: at 0.1 µM;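 further: reported values are averages (mean inhibition of CAMK2A)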
Calcium/calmodulin-dependent protein kinase type II subunit alpha (Homo sapiens), sequence (Q9UQM7 whole entry): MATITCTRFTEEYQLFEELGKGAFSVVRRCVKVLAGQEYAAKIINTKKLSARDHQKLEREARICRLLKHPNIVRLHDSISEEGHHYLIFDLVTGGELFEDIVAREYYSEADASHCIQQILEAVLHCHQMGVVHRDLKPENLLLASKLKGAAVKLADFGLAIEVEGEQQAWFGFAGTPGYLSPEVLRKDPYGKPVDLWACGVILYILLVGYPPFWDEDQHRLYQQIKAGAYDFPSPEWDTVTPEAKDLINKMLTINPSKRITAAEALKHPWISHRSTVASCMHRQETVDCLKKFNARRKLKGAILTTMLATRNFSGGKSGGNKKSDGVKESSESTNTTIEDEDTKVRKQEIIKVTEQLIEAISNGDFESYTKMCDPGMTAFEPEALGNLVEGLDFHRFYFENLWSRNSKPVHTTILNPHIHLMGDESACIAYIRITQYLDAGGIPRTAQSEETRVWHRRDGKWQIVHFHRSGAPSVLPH

Ribosomal protein S6 kinase alpha-6 (Homo sapiens), sequence (Q9UK32 whole entry): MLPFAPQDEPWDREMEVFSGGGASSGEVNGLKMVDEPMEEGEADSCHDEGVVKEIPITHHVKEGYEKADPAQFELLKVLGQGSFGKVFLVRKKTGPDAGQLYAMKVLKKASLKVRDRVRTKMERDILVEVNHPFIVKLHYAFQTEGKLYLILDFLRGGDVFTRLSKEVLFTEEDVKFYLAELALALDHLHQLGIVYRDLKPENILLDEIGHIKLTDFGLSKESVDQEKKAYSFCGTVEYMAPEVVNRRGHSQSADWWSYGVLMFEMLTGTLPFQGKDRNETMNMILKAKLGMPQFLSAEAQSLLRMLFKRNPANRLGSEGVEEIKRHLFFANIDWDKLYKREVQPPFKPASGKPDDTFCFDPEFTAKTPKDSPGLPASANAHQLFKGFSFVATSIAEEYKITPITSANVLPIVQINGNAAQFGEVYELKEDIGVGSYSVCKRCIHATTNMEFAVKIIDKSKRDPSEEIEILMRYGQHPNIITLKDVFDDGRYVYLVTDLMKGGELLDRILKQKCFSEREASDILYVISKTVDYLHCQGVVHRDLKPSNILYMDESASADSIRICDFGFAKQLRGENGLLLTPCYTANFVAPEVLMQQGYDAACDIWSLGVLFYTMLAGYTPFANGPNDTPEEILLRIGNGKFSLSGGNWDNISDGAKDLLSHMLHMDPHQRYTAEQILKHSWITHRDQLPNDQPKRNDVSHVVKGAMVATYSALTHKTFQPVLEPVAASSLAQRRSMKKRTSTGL

Compound	inhibition [1]	inhibition [2]	inhibition [3]	inhibition [4]	inhibition [5]	inhibition [6]	inhibition [7]	inhibition [8]	inhibition [9]	inhibition [10]	inhibition [11]	inhibition [12]	inhibition [13]	inhibition [14]	inhibition [15]	inhibition [16]	inhibition [17]	inhibition [18]	inhibition [19]	inhibition [20]
COc1cc(Nc2nccc(-c3cnn4ncccc34)n2)cc(OC)c1	6.06%	2.68%	4.34%	1.68%	-0.04%	1.95%	2.1%	3.39%	16.7%	0.99%	17.4%	69.1%	84.8%	1.03%	5.11%	0.3%	6.76%	0.86%	6.41%	3.61%
OCc1ccc(-c2nc(-c3ccccn3)c(-c3ccc4c(c3)OCO4)[nH]2)cc1	2.9%	3.65%	0.91%	1.37%	1.29%	3.28%	2.86%	3.68%	2.81%	2.09%	4.26%	3.72%	5.56%	2.53%	1.5%	2%	0.59%	0.54%	0.26%	4.98%
Cc1ccc(O)cc1Nc1ccnc2ccc(S(C)(=O)=O)cc12	1.9%	3.76%	6.8%	4.31%	4.71%	4.36%	5.21%	2.21%	5.69%	3.06%	3.93%	2%	4.91%	0.5%	1.8%	2.1%	5.1%	-0.51%	0.98%	2.94%
NS(=O)(=O)c1ccc(-c2cc3ccncc3cc2OCc2ccccc2)cc1	0.34%	2.5%	2.69%	1.44%	-1.22%	0.75%	2.72%	2.82%	3.15%	0.66%	2.32%	-0.67%	-0.08%	-0.48%	0.47%	0.96%	2.69%	-6.04%	0.65%	1.83%
O=C1Nc2ccc(-c3cccnc3)cc2C1=Cc1cc(Br)c(O)c(Br)c1	5.51%	3.01%	3.05%	1.63%	6.41%	3.1%	2%	3.07%	3.3%	2.54%	7.03%	-0.34%	4.71%	2.51%	4.37%	2.22%	2.32%	1.08%	4.01%	2.95%

Reference: ChEMBL document CHEMBL1961873, “Compounds: GSK PKIS; Assays: Nanosyn kinase panel” (2012)
